# “And” between values parts separate entries of the source, which are not always exact repeats. Identical values can stand only once. Inconclusive results are not listed. A number with no mark means an inactive call. The source made the active and inactive calls. Calls come from the whole dose curve; as a rule, active = well fitted activation curve with a large enough effect; inconclusive = small, poorly fitted or top-dose-only effect; inactive = no such curve, though single readings can be large or run the other way.
# Molecular target: Cellular tumor antigen p53 (Homo sapiens) (UniProt P04637)
# Sequence (P04637 whole entry, looked up): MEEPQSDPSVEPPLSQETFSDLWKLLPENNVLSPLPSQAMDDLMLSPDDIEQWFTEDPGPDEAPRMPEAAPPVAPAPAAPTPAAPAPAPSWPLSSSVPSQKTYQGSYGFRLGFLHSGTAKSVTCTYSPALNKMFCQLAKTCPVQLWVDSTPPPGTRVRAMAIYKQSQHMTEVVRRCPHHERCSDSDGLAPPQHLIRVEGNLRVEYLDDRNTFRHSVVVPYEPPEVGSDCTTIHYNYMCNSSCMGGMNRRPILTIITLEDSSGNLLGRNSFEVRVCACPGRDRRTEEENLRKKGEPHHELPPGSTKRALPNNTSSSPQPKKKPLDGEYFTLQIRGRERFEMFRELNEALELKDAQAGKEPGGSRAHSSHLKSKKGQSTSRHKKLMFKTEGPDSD
# Test: Primary qHTS for small molecule compounds that upregulate eGFP-tagged delta133p53alpha (in N-terminal) cells. (AID 2060322); note: nearly all actives have a fitted effect of over 75% in size;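 for activation: cells pre-induced with doxycycline then dosed without doxycycline; series mostly up to about 56 µM; 0% = DMSO vehicle and 100% = reference activator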
# Conditions: NCI-H358 eGFP-delta133p53alpha fluorescence, 24 h; activation: hits give high values
# Excerpt: Assay Development and Screening Technology
# National Center for Advancing Translational Sciences (NCATS),
# National Institute of Health (NIH), Rockville, Maryland
# Cellular senescence (CS) is one of the hallmarks of aging and age-related diseases. Senescent cells are characterized by an irreversible growth arrest, an increase in senescence-associated beta-galactosidase (SA-beta-gal) activity and p16INK4a expression, an activation of the DNA damage response pathways, and the emergence of a senescence-associated secretory phenotype (SASP).
# Delta133p53alpha, a human/primate-specific p53 protein isoform, delays or inhibits the induction of CS and SASP in various types of human cells, including progeria-derived fibroblasts, primary normal astrocytes, and CD8+ T lymphocytes. Induction of delta133p53alpha with small molecule compounds may provide therapeutic opportunities for inhibition of senescence/SASP-associated pathologies in progeria syndromes, astrocyte-mediated neuroprotection in neurodegenerative diseases, and possibly prevention and treatment of a wider range of senescence- and aging-associated diseases.
# Here we report the development and validation of a cell-based quantitative high throughput screening (qHTS) assay in 1,536-well format. This qHTS assay uses the NCI-H358 cell line with doxycycline-inducible expression of enhanced green fluorescent protein (eGFP)-tagged delta133p53alpha, which allows efficient and highly quantitative measurement of the protein levels.
# PROTOCOL TABLE (as described by Inglese J, Shamu CE and Guy RK. 2007)
# SEQUENCE No. (e.g., 1, 2, 3, etc.); […] (e.g., Cells, Incubation, Reagent, etc.); VALUE; DESCRIPTION.
# 1; Cells; 4uL; 800 doxycycline treated cells / well in doxycycline-free media, 1536-well black, clear-bottom low base Aurora microplates.
# 2; Compounds; 23 nL; Kalypsis pin tool (Wako) equipped with 1536-well pin heads, 5-azacytidine positive control.
# 3; Incubation; 24 hr; 37C, 5% CO2; 95% relative humidity.
# 4; Aspiration; 1x; BioTek EL406 washer dispenser (Agilent).
# 5; Fixing; 3.5% paraformaldehyde, BioTek EL406 washer dispenser (Agilent).
# 6; Washing; 1x PBS; BioTek EL406 washer dispenser (Agilent).
# 7; Nuclei staining; 1:1000 dilution of Hoechst 33342 (Thermofisher), BioTek EL406 washer dispenser (Agilent).
# 8; Incubation; 20 min; in the dark at room temperature.
# 9; Washing; 2x, 1x PBS (ThermoFisher), BioTek EL406 washer dispenser (Agilent).
# 10; Reagent; 10 uL; 1x PBS per well, sealed with clear adhesive tape.
# NOTES (numbers refer to sequence numbers above).
# 1. NCI-H358 cells expressing eGFP-tagged delta133p53alpha were grown in T75 culture flasks and treated with doxycycline for 24h, at 10 ng/ml for eGFP-D133p53a cells (N-terminal cell) and 100 ng/ml for D133p53a-eGFP cells (C-terminal cells). Cells were trypsinized, counted using a Counted 3 Automated Cell Counter (Thermo Fisher), and diluted to a concentration of 200,000 cells/ml. A Multidrop Combi Reagent Dispenser (ThermoFisher) was used to dispense 800 cells/well in […] of doxycycline-free media, into 1536-well black/clear bottom low base plates (AuroraMicroplates).
# 2. After plating cells, 23 nl of compound library, DMSO vehicle control or positive control (5-azacytidine) were transferred by Pin Tool (Wako). The plate map layout was the same for each plate: (column 1) non-doxycycline treated cells + DMSO vehicle control; (column 2) doxycycline treated cells + DMSO vehicle control baseline; (column 3) doxycycline treated cells + positive control 57.5 uM final concentration 5-azacytidine; (column 4) doxycycline treated cells + serial dilution of 5-azacytidine, 16-point 1:2 titration spanning 1.8 nM to […] final concentration; (columns 5-48) doxycycline treated cells + titration of library compounds.
# 3. Cells were incubated at 37 °C, 5 % CO2, 95% RH with breathable metal lid for 24h.
# 4-10. […] After two washes, 10 ul of 1X PBS (Thermo Fisher) was dispensed to each well. Clear adhesive plate seals (VWR) were applied and plates stored at 4 °C.
# 11. […]
# Potency is the fitted concentration of half-maximal effect.
SMILES,activation,Potency
CC(C)C(CO)Nc1nc(Nc2ccc(C(=O)O)c(Cl)c2)c2ncn(C(C)C)c2n1 (stereo not given),6.21%,
CCCC(=O)NCCc1c2n(c3ccc(OC)cc13)CCCc1ccccc1-2,-45.5%,
CC(=O)N[C@H](Cc1c[nH]c2ccccc12)C(=O)OCc1cc(C(F)(F)F)cc(C(F)(F)F)c1,14.3%,
CC(=O)NCc1cccc(OC[C@@H](O)CNCCc2ccc(NS(=O)(=O)c3ccccc3)cc2)c1,8.93%,
CC(C)=C(C#N)C(=O)N1CCCN(c2cc(NCCC(=O)O)nc(-c3ccccn3)n2)CC1,3.35%,
Brc1cc2c(cc1[C@H]1Nc3ccccc3[C@H]3C=CC[C@H]31)OCO2,-5.37%,
Cc1oc2nc3c(c(NC(=O)CN4CCCC4=O)c2c1C)CCCC3,-3.82%,
CCOC(=O)C(O)c1ccccc1 (stereo not given),-24.3%,
Oc1cc(O)cc(C=Cc2ccc(O)c(O)c2)c1,8.33%,
Cc1c[nH]c(C=C2C(=O)Nc3ccccc32)c1CCC(=O)O,,24.3 µM (active)
N[C@@H](CCCC(=O)O)C(=O)O,-8.81%,
COc1c(C)c2c(c(O)c1C/C=C(\C)CCC(=O)OCCN1CCOCC1)C(=O)OC2,-10.7%,
Cc1scc2c1N(C(=O)CN1CCN(C)CC1)c1ccccc1NC2=O,-13.4% and -3.34%,
COC(=O)C1C(O)CCC2CN3CCc4c([nH]c5ccccc45)C3CC21 (stereo not given),23.2%,
Cc1cc(N=Nc2ccc(S(=O)(=O)Nc3ccccn3)cc2)c(N)cc1O,-5%,
COCC(=O)NC/C=C/c1ccc2ncnc(Nc3ccc(Oc4ccc(C)nc4)c(C)c3)c2c1,0%,
O=[N+]([O-])c1ccc(CNc2nc(NCc3cccc(C(F)(F)F)c3)nc3nc[nH]c23)cc1,-48.1% and 15.7%,
O=C(O)c1ccc(O)c2ncc(N3CCCN(CCc4cccc5ccccc45)CC3)cc12,21.2%,
CCCCCCCCCCCCCCC[C@H](O)[C@@H](N)CO,18.4%,
CC1(C)S[C@@H]2[C@H](N=CN3CCCCCC3)C(=O)N2[C@H]1C(=O)O,-11.9%,

SMILES,activation,Potency
Nc1ccc(-c2ccc3ccccc3n2)cc1,29.5%,
CC(=O)OC1CCC2(C)C(CCC3(C)C2CC=C2C4CC(C)(C)CCC4(C)CCC23C)C1(C)C(=O)O (stereo not given),27.7%,
CC(C)=CCc1cc(O[C@@H]2O[C@H](CO[C@@H]3OC[C@](O)(CO)[C@H]3O)[C@@H](O)[C@H](O)[C@H]2O)ccc1O,22.1%,
CC(C)c1ccc2c(c1)C(O)CC1C(C)(C(=O)O)CCCC21C (stereo not given),-6.11%,
COc1cc(C#N)ccc1S(=O)(=O)Nc1ccc2c(c1)cc(C)c(=O)n2C,-7%,
CC(C)(C)NC(=O)Nc1cccc(Nc2ncc(F)c(NC(C)(C)CO)n2)c1,-4.76% and -4.3%,
CN(C)CC(C)(C)CNc1nn2c(-c3ccccc3)nnc2cc1C1CCC1,-1.72% and 7.14%,
C[C@H](NC(=O)Cc1cc(F)cc(F)c1)C(=O)N[C@H](C(=O)OC(C)(C)C)c1ccccc1,11.5%,
C=C1CCC2C(C)(C)CC(=O)CC2(C)C1CCC(C)CCOC(C)=O (stereo not given),-5.34%,
CCC(c1ccc(O)cc1)C(CC)c1ccc(O)cc1 (stereo not given),3.07%,
NC(N)=NCCC[C@H](NC(=O)c1sccc1NS(=O)(=O)c1cccc2nsnc12)C(=O)O,-11.5%,
CC1=C(C(=O)OC2CCCCC2)C(c2ccc([N+](=O)[O-])cc2)C2=C(CC(C)(C)CC2=O)N1 (stereo not given),7.16%,
CC(C)(C)C(=O)Oc1ccc(S(=O)(=O)Nc2ccccc2C(=O)NCC(=O)O)cc1,-5.86% and -2.63% and -11.2%,
CNC(=O)c1ccc(C)c(-n2c(C)cc(OCc3ccc(F)cc3F)c(Br)c2=O)c1,30.3% and -12.5%,
CCOC(=O)c1ccc(OCCC2CCN(c3ccc(C)nn3)CC2)cc1,-17.9%,
O=C(O)c1cccc(C(=O)CCC2OC(n3cnc4c(=O)[nH]cnc43)C(O)C2O)c1 (stereo not given),15.3%,
COc1ccc(-c2cc3c(C)nc(N)nc3n(C3CCC(OCCO)CC3)c2=O)cn1 (stereo not given),3.45%,
CCCCCCCC(=O)[O-].CCCCCCCC(=O)[O-].[Zn+2],14.1%,
Cc1c(NC(=O)c2cc(C(N)=O)nc3cc(F)ccc23)c(C(F)(F)F)nn1Cc1ccc(C#N)cc1,14.3%,
CC(C)=CCC/C(C)=C/CC/C(C)=C/CCC(=O)OC/C=C(\C)CCC=C(C)C,0.565%,
